Compound activity (PubChem BioAssay)
Shiga inhibitor – Shiga toxin inhibition | AID 2315 | inhibition, % at 38.7 µM | actives 9.2% (n = 290,000) | Vero cells, Shiga toxin protein synthesis inhibition reporter; in the data active = inhibition mostly above about 28%, no sharp cut-off; inactive = mostly below about 43%
CHX counter – counter-screen for Shiga toxin inhibitors: cycloheximide protein synthesis inhibition. cell reporter, cycloheximide protein synthesis inhibition counterscreen. max response, %. actives 12% (n = 300,000). AID 2314; in the data active = max response mostly above about 13%, no sharp cut-off; inactive = mostly below about 14%; also: read at 38.3 µM for the half of the compounds with a filed dose
Pf growth 96h – inhibits malaria parasite growth, 96 h | AID 504834 | Potency, µM (titrated, usually from 28.7 µM), most hits filed as inhibitors | actives 6.9% (n = 320,000) | P. falciparum luciferase reporter growth, 96 h
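P. falciparum expressing integrated firefly luciferase, in erythrocytes at 2% hematocrit, 0.05% parasitemia, incubated with compounds 96 h at 37 C, 5% CO2. Growth inhibition read as loss of luminescence; two-generation exposure targets delayed-death apicoplast inhibitors.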
AMA1 RON2 block – inhibitors of Plasmodium falciparum AMA1-RON2 interaction; AlphaScreen AMA1-biotinylated RON2 peptide binding; Potency, µM (series often up to 58.2 µM), actives largely listed as inhibitors; actives 0.2% (n = 360,000); AID 720542; also: nearly all actives have a fitted effect of over 45% in size
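AMA1 (3D7) with his tag at 25 nM final met compounds first, then biotinylated RON2 peptide at 25 nM; detection used donor plus acceptor beads, 10 µg/mL apiece, read by AlphaScreen after 30 min at room temperature.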
Pf growth 48h – inhibits P. falciparum growth in the first generation, 48 h. AID 504832. P. falciparum luciferase growth in erythrocytes, 48 h. actives 5.9% (n = 310,000). Potency, µM (series often up to 28.7 µM), usual class: inhibitors
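Read-out is firefly luciferase luminescence from an integrated reporter in P. falciparum, so falling signal marks reduced parasite growth. Infected erythrocytes were at 2% hematocrit and 0.1% parasitemia (final) in Albumax-supplemented RPMI 1640.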
HCV inh – HCV inhibition. Huh7.5.1 HCVcc-Cre infection, luciferase reporter, 44 h. Potency, µM (series often up to 41.8 µM), hits mostly inhibitors. actives 3.4% (n = 340,000). AID 651820
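1,000 cells/well; 4 h culture; + compound; + HCVcc-Cre (~0.5 moi); 44 h; luciferase substrate, RT 15 min; read 15 sec.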
Large screens that a line does not name were inactive; ! = a repeat was not active. This is a sample that favours compounds with a hit; in the whole collection about 21% have one here. Unless noted, calls follow the shape of the dose curve; as a rule, active = well fitted curve in the direction sought with a large enough effect; inconclusive = small, poorly fitted or top-dose-only effect, or another doubt; inactive = no such curve, though single readings can be large; an effect the other way counts as inactive or inconclusive.

CS(=O)(=O)c1ccc2nc(NC(=O)CCNC(=O)c3ccc(Cl)cc3)sc2c1	Pf growth 96h 4.15µM (no result: Shiga inhibitor, CHX counter)
NC(=O)C1CCN(C(=S)NCCc2ccccc2)CC1	CHX counter 18
CCOC(=O)c1ccc(NCCc2ccc(OC)c(OC)c2)c(N)c1	Pf growth 96h inconclusive, AMA1 RON2 block inconclusive, Pf growth 48h 9.3µM
Cc1ccc(/C=C2/NC(=O)N(Cc3ccccc3)C2=O)o1	none
CCOC(=O)CSc1nc2nc(Cl)c(Cl)nc2[nH]1	none (no result: Shiga inhibitor, CHX counter, Pf growth 96h, Pf growth 48h, HCV inh)
Cc1cc(C)nc(SCC(=O)NC2CCCCC2C)n1 (configuration not stated)	none (no result: Shiga inhibitor, CHX counter)
CCCCC(=O)N/N=C(C)/C=C/c1ccccc1F	Shiga inhibitor 62.9, CHX counter 29.0
COc1ccc2[nH]c(C(=O)O)c(CCNC(=O)/C=C/c3ccc(O)c(OC)c3)c2c1	none
CC[C@@]12C(=O)N(c3cccc(Cl)c3)C(=O)N1[C@H](c1cccc(C)c1)[C@@H]1C(=O)N(Cc3ccccc3)C(=O)[C@@H]12	Pf growth 96h 5.2µM, Pf growth 48h 4.7µM, HCV inh inconclusive (no result: Shiga inhibitor, CHX counter)
COc1ccc(C(=O)NCC(c2cccs2)N2CCc3ccccc32)c(OC)c1 (configuration not stated)	Pf growth 96h 5.2µM, Pf growth 48h 10µM, HCV inh inconclusive (no result: Shiga inhibitor, CHX counter)
Cc1ccc(C(=O)Nc2ccccc2C(=O)N2CCCC(C)C2)cc1 (configuration not stated)	none (no result: HCV inh)
CCCSc1ccc(-c2nn(-c3ccccc3)cc2/C=C(/C#N)C(=O)N2CCOCC2)cc1	CHX counter 16, Pf growth 96h inconclusive, Pf growth 48h inconclusive, HCV inh inconclusive
COc1ccc(N/N=C(\C#N)C(=N)SCc2ccccc2)cc1	Pf growth 48h inconclusive
O=C(Nc1ccc(F)cc1)c1ccccc1NS(=O)(=O)N1CCCC1	Pf growth 96h inconclusive, Pf growth 48h inconclusive
Cn1nc(-c2ccccc2)cc1NC(=O)c1ccccc1	CHX counter 12
CC(OC(=O)Cn1cnc2c1c(=O)n(C)c(=O)n2C)C(=O)N(C)c1ccccc1 (configuration not stated)	none (no result: Shiga inhibitor, CHX counter)
Cc1ccc(C(=O)Nc2sc3c(c2C(=O)NCc2ccco2)CCCC3)cc1	Pf growth 96h inconclusive, HCV inh inconclusive (no result: Pf growth 48h)
Clc1ccc(-c2nc3ncccn3c2Nc2ccc3c(c2)OCO3)cc1	Pf growth 96h 4.15µM, Pf growth 48h 4.15µM
Cc1cc(C)c2c(c1)/C(=c1/sc3n(c1=O)CN(c1ccccc1)CN=3)C(=O)N2	none
CCc1cc(CNC(=O)C2CCC(=O)N(Cc3cccc(F)c3)C2)on1 (configuration not stated)	Pf growth 96h 11.7µM
CN(C)CCCN(C(=O)c1ccco1)c1nc2ccc(Cl)cc2s1	HCV inh 25µM
COc1ccc(CN2C(=O)c3cccnc3C2Nc2cc(Cl)ccc2OC)cc1 (configuration not stated)	Pf growth 96h inconclusive, AMA1 RON2 block inconclusive, Pf growth 48h 5.22µM
Nc1nnc2cc(Br)ccc2n1	none (no result: Shiga inhibitor, CHX counter, Pf growth 96h, Pf growth 48h, HCV inh)
CN(C1(C)CCS(=O)(=O)C1)S(=O)(=O)c1ccc2ccccc2c1 (configuration not stated)	none (no result: Shiga inhibitor, CHX counter)
CSc1nnc(-c2ccncc2)n1/N=C/c1cn(-c2ccccc2)nc1-c1ccc(Cl)cc1	Pf growth 48h 9.3µM, HCV inh inconclusive
O=C(/C=C/c1ccc(Cl)cc1)Nc1cc(S(=O)(=O)N2CCOCC2)ccc1N1CCOCC1	HCV inh inconclusive (no result: Shiga inhibitor, CHX counter, Pf growth 96h, Pf growth 48h)
CCCCN(C)CCCNC(=O)C1CC(=O)N(Cc2ccc(OC)cc2)C1 (configuration not stated)	Pf growth 96h 12µM
CCCCN(CCCC)c1ncnc2nc[nH]c12	none
COc1ccc(C2c3ccc(O)cc3Oc3ncn(CCCO)c(=N)c32)cc1 (configuration not stated)	Pf growth 96h inconclusive, Pf growth 48h inconclusive
CCc1cccc(NC(=O)CCS(=O)(=O)c2ccc(Br)cc2)c1	none
Cc1nc2ccc(NS(=O)(=O)c3cccc([N+](=O)[O-])c3)cc2s1	HCV inh 11µM (no result: Shiga inhibitor, CHX counter, Pf growth 96h, Pf growth 48h)
COc1ccc(NS(=O)(=O)c2cccc(C(=O)N3CCCCCC3)c2)cc1	none (no result: Shiga inhibitor, CHX counter)
COc1ccc(CCn2c(=N)c(C(=O)NCCN3CCOCC3)cc3c(=O)n4ccccc4nc32)cc1OC	Pf growth 96h inconclusive, Pf growth 48h inconclusive
C[C@H](N[C@@H](C)COc1ccccc1)[C@H](O)c1ccc(O)cc1	none (no result: Shiga inhibitor, CHX counter, AMA1 RON2 block, HCV inh)
CC(C)CN(C(=O)CCC(=O)OCc1ccc(Cl)cc1Cl)c1c(N)n(CC(C)C)c(=O)[nH]c1=O	Pf growth 96h inconclusive (no result: Shiga inhibitor, CHX counter)
Fc1ccc(-c2cc3nc4c(c(N5CCOCC5)n3n2)CCCC4)cc1	Shiga inhibitor 95, CHX counter 29, Pf growth 48h 10µM, HCV inh inconclusive
O=C(CSCc1ccccc1)Nc1ccc2c(c1)OCO2	Shiga inhibitor 115, CHX counter 39 (no result: Pf growth 96h)
CCOc1ccc(-c2nc3ccccc3c(=O)o2)cc1	CHX counter 15.2
COc1ccccc1CNC(=O)c1cnccn1	none (no result: Pf growth 48h, HCV inh)
COC(=O)c1ccc(Cn2nnc3c(=O)[nH]c(C4CCCN(S(=O)(=O)c5ccccc5)C4)nc32)cc1 (configuration not stated)	Pf growth 48h inconclusive
Cc1ccc(NC(=O)c2ccc3c(c2)C(=O)N(CC2CCCO2)C3=O)cc1C (configuration not stated)	Shiga inhibitor 67, CHX counter 45
c1ccc(CSCc2ccccc2)cc1	none (no result: Shiga inhibitor, CHX counter)
O=C(Nc1ccc2nc(-c3ccccn3)[nH]c2c1)C1CCCCC1	Shiga inhibitor 57, CHX counter 36
CC(OC(=O)CC1CCCCC1)C(=O)Nc1ccc(F)cc1 (configuration not stated)	none (no result: Shiga inhibitor, CHX counter)
CCOC(=O)c1sc2ncn(/N=C/c3ccccn3)c(=O)c2c1C	Pf growth 96h 6.6µM (no result: AMA1 RON2 block, HCV inh)
COc1cc(Cc2cnc(N)nc2N)cc(OC)c1OC	Pf growth 96h 2.1µM!, Pf growth 48h 1.5µM
Cc1ccc(/C=C/C(=O)NCCc2cccc(Cl)c2)o1	CHX counter 28.7 (no result: Shiga inhibitor)
CC1=CC(=C(c2ccc(N)cc2)c2ccc(N)cc2)C=CC1=N	Pf growth 96h 1.1µM, Pf growth 48h 2.4µM (no result: Shiga inhibitor, CHX counter, AMA1 RON2 block, HCV inh)
COc1ccccc1-c1cc(C(=O)N/N=C/c2sccc2C)c2ccccc2n1	Pf growth 96h 1.9µM, Pf growth 48h 1.9µM, HCV inh inconclusive
